# Laboratory results: publication PMC8384837, “Expanding the binding specificity for RNA recognition by a PUF domain”
# Columns and labels:
# Experiment in all cases: yeast three-hybrid, YBZ-1, SC-Leu-His + 0.5 mM 3-AT, 4 days
# Details in all cases: tags: N-Gal4 AD-HA kept; label: inside an RPR1-promoter hybrid RNA with tandem MS2 sites; ssRNA
# PUM1 PUF domain R6-VYM = biological target: T1, PUM1 PUF domain R6-VYM (Homo sapiens, UniProt Q14671 828-1176, N1043V;Q1047M)
# T1 sequence: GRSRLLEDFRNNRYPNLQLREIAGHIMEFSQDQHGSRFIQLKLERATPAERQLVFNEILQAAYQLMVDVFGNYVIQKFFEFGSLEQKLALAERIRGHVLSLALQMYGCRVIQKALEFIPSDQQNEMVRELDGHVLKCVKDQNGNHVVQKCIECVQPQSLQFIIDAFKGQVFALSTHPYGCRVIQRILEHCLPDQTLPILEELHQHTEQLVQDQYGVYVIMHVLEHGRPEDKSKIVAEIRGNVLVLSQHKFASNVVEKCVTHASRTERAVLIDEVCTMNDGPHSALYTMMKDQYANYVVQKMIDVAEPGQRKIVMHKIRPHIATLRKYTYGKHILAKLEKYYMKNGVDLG
# In short: (§1)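 A centromeric plasmid in strain YBZ-1 co-expressed Pumilio-1 PUF domain libraries, randomized at the three base-contacting residues of each repeat, with matching RNA elements; the strain carries a LexA–MS2 coat fusion and a HIS3 reporter. After four days on SC-Leu (input) or SC-Leu-His + 0.5 mM 3-AT (selection), the repeat regions were PCR-amplified and Illumina-sequenced. The interaction score is the log change in variant frequency from input to selection, using log2 and a pseudocount of 1 where absent.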
# PUM1 PUF domain R3-DFE = PUM1 PUF domain R3-DFE (Homo sapiens, UniProt Q14671 828-1176, C935D;R936F;Q939E)
# In short: as §1
# PUM1 PUF domain R4-VHH = PUM1 PUF domain R4-VHH (Homo sapiens, UniProt Q14671 828-1176, N971V;Q975H)
# In short: as §1
# PUM1 PUF domain R4-EHR = PUM1 PUF domain R4-EHR (Homo sapiens, UniProt Q14671 828-1176, N971E;Q975R)
# In short: as §1
# PUM1 PUF domain R5-RSR = PUM1 PUF domain R5-RSR (Homo sapiens, UniProt Q14671 828-1176, C1007R;R1008S;Q1011R)
# In short: as §1
# PUM1 PUF domain R5-SQS = PUM1 PUF domain R5-SQS (Homo sapiens, UniProt Q14671 828-1176, C1007S;R1008Q;Q1011S)
# In short: as §1
# PUM1 PUF domain R8-PYH = PUM1 PUF domain R8-PYH (Homo sapiens, UniProt Q14671 828-1176, N1122P;Q1126H)
# In short: as §1
# PUM1 PUF domain R1-KAS = PUM1 PUF domain R1-KAS (Homo sapiens, UniProt Q14671 828-1176, S863K;R864A;Q867S)
# In short: as §1
# PUM1 PUF domain R1-RVQ = PUM1 PUF domain R1-RVQ (Homo sapiens, UniProt Q14671 828-1176, S863R;R864V)
# In short: as §1
# PUM1 PUF domain R7-RFP = PUM1 PUF domain R7-RFP (Homo sapiens, UniProt Q14671 828-1176, S1079R;N1080F;E1083P)
# In short: as §1
sequence,measurement,setting,value
GGCUAGAACUAGUGGAUCCCCCGGCGCCCGGCGGCUCGAGCCCGGGUAAGUGUAAAUAGUCUGCAUGCCGCCGGGCGCCAUGCCUGCAGGUCGACUCUAGAAAACAUG,binding signal,PUM1 PUF domain R6-VYM,2.8 log2 enrichment (interaction score)
same,binding signal,PUM1 PUF domain R3-DFE,2.28 log2 enrichment (interaction score)
GGCUAGAACUAGUGGAUCCCCCGGCGCCCGGCGGCUCGAGCCCGGGUAAGUGAAAAUAGUCUGCAUGCCGCCGGGCGCCAUGCCUGCAGGUCGACUCUAGAAAACAUG,binding signal,PUM1 PUF domain R6-VYM,6.6 log2 enrichment (interaction score)
GGCUAGAACUAGUGGAUCCCCCGGCGCCCGGCGGCUCGAGCCCGGGUAAGUGUACAUAGUCUGCAUGCCGCCGGGCGCCAUGCCUGCAGGUCGACUCUAGAAAACAUG,binding signal,PUM1 PUF domain R4-VHH,5.04 log2 enrichment (interaction score)
same,binding signal,PUM1 PUF domain R4-EHR,3 log2 enrichment (interaction score)
GGCUAGAACUAGUGGAUCCCCCGGCGCCCGGCGGCUCGAGCCCGGGUAAGUGUCAAUAGUCUGCAUGCCGCCGGGCGCCAUGCCUGCAGGUCGACUCUAGAAAACAUG,binding signal,PUM1 PUF domain R5-RSR,4.48 log2 enrichment (interaction score)
GGCUAGAACUAGUGGAUCCCCCGGCGCCCGGCGGCUCGAGCCCGGGUAAGUGUUAAUAGUCUGCAUGCCGCCGGGCGCCAUGCCUGCAGGUCGACUCUAGAAAACAUG,binding signal,PUM1 PUF domain R5-RSR,3.79 log2 enrichment (interaction score)
GGCUAGAACUAGUGGAUCCCCCGGCGCCCGGCGGCUCGAGCCCGGGUAAGUGUGAAUAGUCUGCAUGCCGCCGGGCGCCAUGCCUGCAGGUCGACUCUAGAAAACAUG,binding signal,PUM1 PUF domain R5-SQS,3.19 log2 enrichment (interaction score)
GGCUAGAACUAGUGGAUCCCCCGGCGCCCGGCGGCUCGAGCCCGGGUAAGCGUAAAUAGUCUGCAUGCCGCCGGGCGCCAUGCCUGCAGGUCGACUCUAGAAAACAUG,binding signal,PUM1 PUF domain R8-PYH,3.67 log2 enrichment (interaction score)
GGCUAGAACUAGUGGAUCCCCCGGCGCCCGGCGGCUCGAGCCCGGGUAAGUGUAAAUUGUCUGCAUGCCGCCGGGCGCCAUGCCUGCAGGUCGACUCUAGAAAACAUG,binding signal,PUM1 PUF domain R1-KAS,3.9 log2 enrichment (interaction score)
same,binding signal,PUM1 PUF domain R1-RVQ,4.43 log2 enrichment (interaction score)
GGCUAGAACUAGUGGAUCCCCCGGCGCCCGGCGGCUCGAGCCCGGGUAAGUCUAAAUAGUCUGCAUGCCGCCGGGCGCCAUGCCUGCAGGUCGACUCUAGAAAACAUG,binding signal,PUM1 PUF domain R7-RFP,5.14 log2 enrichment (interaction score)
GGCUAGAACUAGUGGAUCCCCCGGCGCCCGGCGGCUCGAGCCCGGGUAAGUGUAUAUAGUCUGCAUGCCGCCGGGCGCCAUGCCUGCAGGUCGACUCUAGAAAACAUG,binding signal,PUM1 PUF domain R4-EHR,3.83 log2 enrichment (interaction score)
GGCUAGAACUAGUGGAUCCCCCGGCGCCCGGCGGCUCGAGCCCGGGUAAGUGUAAAUCGUCUGCAUGCCGCCGGGCGCCAUGCCUGCAGGUCGACUCUAGAAAACAUG,binding signal,PUM1 PUF domain R1-RVQ,4.56 log2 enrichment (interaction score)
